Test results from PubChem BioAssay (EPA / NIEHS).
Records with an inconclusive call do not appear. The source made the active and inactive calls. The calls were made as follows, unless noted: active = hit-call score of the fitted dose curve at least 0.9, where 1 is the maximum; inactive = score below 0.9.

Legend:
[1] = ATG_NFI_CIS: Attagene CIS-FACTORIAL HepG2 Assay for human Nuclear Factor I (NFI) (AID 2282989); conditions: HepG2 cis-regulatory reporter, NFI response element transcription; actives raise or lower the signal
How it was run: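 Reporter transcripts were measured by RT-PCR with fluorescent primer extension and capillary electrophoresis 24 h post-treatment. HepG2 cells carried transiently transfected cis-regulated reporter constructs reporting endogenous factor activity; gain or loss fitted against DMSO baseline.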

[2] = molecular target: Myc proto-oncogene protein (Homo sapiens) (UniProt P01106); assay: ATG_Myc_CIS: Attagene CIS-FACTORIAL HepG2 Assay for human Myelocytomatosis (Myc) Proto-Oncogene Transcription Factor (AID 2282990); conditions: HepG2, Attagene cis-reporter transcription factor activity; actives raise or lower the signal
How it was run: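 Transiently transfected HepG2 cells bearing cis-promoter reporter units for endogenous transcription factors; 24 h exposure. Reporter mRNA measured by RT-PCR, 6-FAM primer extension, HpaI cut and capillary electrophoresis; bidirectional fit relative to DMSO.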

[3] = ATG_NF_kB_CIS: Attagene CIS-FACTORIAL HepG2 Assay for human Nuclear Factor Kappa B (NF-kB) (AID 2282991); conditions: HepG2 Attagene cis-factorial NF-kB reporter mRNA; actives raise or lower the signal
How it was run: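 Endogenous transcription factor activity in HepG2 was captured via cis-regulated reporter constructs; after 24 h dosing, reporter mRNA was reverse-transcribed, amplified, fluorescently labelled and sized by capillary electrophoresis, with activity fitted bidirectionally relative to DMSO.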

[4] = ATG_NRF2_ARE_CIS: Attagene CIS-FACTORIAL HepG2 Assay for human Nuclear Factor Erythroid 2 Related Factor 2 (NFR2) response to Antioxidant Response Elements (ARE) (AID 2282992); conditions: HepG2 Attagene ARE/NRF2 reporter, transcription factor activity; actives raise or lower the signal;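 as to AC50: reporter mRNA level measured by RT-PCR and capillary electrophoresis fluorescence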
How it was run: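 Fluorescence intensity of reporter-specific cDNA fragments, separated by capillary electrophoresis, reflects mRNA induction in transfected HepG2 cells at 24 h. Activity is fitted bidirectionally, DMSO serving as baseline.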

[5] = ATG_Oct_MLP_CIS: Attagene CIS-FACTORIAL HepG2 Assay for human Octamer-Binding Transcription Factor (Oct) (AID 2282993); conditions: HepG2 Attagene cis-factorial Oct reporter, mRNA; actives raise or lower the signal
How it was run: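 Readout is reporter transcript level from RT-PCR with fluorescent primer extension and capillary electrophoresis, fitted in both directions against DMSO. Transfected HepG2 reporter units report endogenous factor activity after 24 h dosing.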

[6] = molecular target: Cellular tumor antigen p53 (Homo sapiens) (UniProt P04637); assay: ATG_p53_CIS: Attagene CIS-FACTORIAL HepG2 Assay for human p53 Transcription Factor (AID 2282994); conditions: HepG2 p53 cis-element reporter, Attagene mRNA; actives raise or lower the signal
How it was run: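 Transiently transfected HepG2 (multiple cis reporter transcription units); exposure 24 h; reporter RNA via RT-PCR, 6-FAM extension, 2 h HpaI digest at 37 C, CE detection; DMSO baseline.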

[7] = molecular target: human Peroxisome Proliferator-activated Receptor delta (PPARd), PPARD (gene 5467) (UniProt Q03181); assay: ATG_PPARd_TRANS: Attagene TRANS-FACTORIAL HepG2 Assay for human Peroxisome Proliferator-activated Receptor delta (PPARd) (AID 2283002; active = hit-call score of the fitted dose curve at least 0.9, where 1 is the maximum)
How it was run: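 HepG2 cells transiently transfected with GAL4-UAS multiplexed reporter units driven by exogenous chimeric NR-GAL4 proteins; 24 h compound exposure. Reporter mRNA measured by RT-PCR, 6-FAM primer extension, HpaI digestion and capillary electrophoresis; gain of signal fitted relative to DMSO.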

[8] = molecular target: Nuclear receptor subfamily 1 group I member 2 (Homo sapiens) (UniProt O75469); assay: ATG_PXR_TRANS: Attagene TRANS-FACTORIAL HepG2 Assay for human Pregnane X Receptor (PXR) (AID 2283008; active = hit-call score of the fitted dose curve at least 0.9, where 1 is the maximum)
How it was run: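 Transient HepG2 transfectants carrying multiplexed reporter transcription units; PXR activity read through a Gal4 chimera. 24 h exposure. RT-PCR/CE fluorescence; upward curve fit referenced to DMSO.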

[9] = molecular target: human Peroxisome Proliferator-activated Receptor alpha (PPARa), PPARA (gene 5465) (UniProt Q07869); assay: ATG_PPARa_TRANS: Attagene TRANS-FACTORIAL HepG2 Assay for human Peroxisome Proliferator-activated Receptor alpha (PPARa) (AID 2283001; active = hit-call score of the fitted dose curve at least 0.9, where 1 is the maximum)
How it was run: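 Transient HepG2 transfection, GAL4-UAS reporters, NR-Gal4 chimeras; 24 h compound exposure. Readout: reporter transcripts by RT-PCR, 6-FAM primer extension, HpaI digest, capillary electrophoresis. Positive direction vs DMSO baseline.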

[10] = molecular target: Peroxisome proliferator-activated receptor gamma (Homo sapiens) (UniProt P37231); assay: ATG_PPARg_TRANS: Attagene TRANS-FACTORIAL HepG2 Assay for human Peroxisome Proliferator-activated Receptor-gamma (PPARg) (AID 2283007; active = hit-call score of the fitted dose curve at least 0.9, where 1 is the maximum)
How it was run: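 A TRANS-format multiplexed reporter assay measures activity of an exogenous chimeric NR-Gal4 protein in HepG2 cells. After 24 h of chemical exposure, reporter transcripts are amplified, fluorescently labelled and sized by capillary electrophoresis, with gain of signal scored against DMSO.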

[11] = molecular target: human RAR-related Orphan Receptor beta (RORb), RORB (gene 6096) (UniProt Q92753); assay: ATG_RORb_TRANS: Attagene TRANS-FACTORIAL HepG2 Assay for human RAR-related Orphan Receptor beta (RORb) (AID 2283010; active = hit-call score of the fitted dose curve at least 0.9, where 1 is the maximum)
How it was run: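 Multiplexed transcription-factor reporter assay: HepG2 cells transiently carrying NR-Gal4/GAL4-UAS constructs, 24 h treatment, mRNA quantified by RT-PCR plus capillary electrophoresis fluorescence; activity scored as induction over DMSO.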

[12] = molecular target: human Retinoic Acid Receptor beta (RARb), RARB (gene 5915) (UniProt P10826); assay: ATG_RARb_TRANS: Attagene TRANS-FACTORIAL HepG2 Assay for human Retinoic Acid Receptor beta (AID 2283004; active = hit-call score of the fitted dose curve at least 0.9, where 1 is the maximum)
How it was run: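 Transient transfection of HepG2 with multiple reporter units → chemical dosing, 24 h → total RNA isolation → RT with oligo(dT) → reporter-specific PCR, 6-FAM primer extension, HpaI digest → capillary electrophoresis. Positive direction vs DMSO control.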

[13] = molecular target: Retinoic acid receptor alpha (Homo sapiens) (UniProt P10276); assay: ATG_RARa_TRANS: Attagene TRANS-FACTORIAL HepG2 Assay for human Retinoic Acid Receptor alpha (RARa) (AID 2283005; active = hit-call score of the fitted dose curve at least 0.9, where 1 is the maximum)
How it was run: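 HepG2 transiently transfected with multiplex GAL4-UAS reporter units including a human RARa–GAL4 chimera; 24 h compound exposure. Reporter mRNA quantified by RT-PCR, 6-FAM labeling and capillary electrophoresis; gain of signal versus DMSO.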

[14] = molecular target: human Retinoic Acid Receptor gamma (RARg), RARG (gene 5916) (UniProt P13631); assay: ATG_RARg_TRANS: Attagene TRANS-FACTORIAL HepG2 Assay for human Retinoic Acid Receptor gamma (RARg) (AID 2283009; active = hit-call score of the fitted dose curve at least 0.9, where 1 is the maximum)
How it was run: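 Gain-of-signal relative to DMSO is reported from fluorescent capillary electrophoresis of RT-PCR reporter products. These came from HepG2 cells expressing transfected RARg-GAL4 chimeras with UAS reporters, harvested 24 h after dosing.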

Sequence of human Peroxisome Proliferator-activated Receptor delta (PPARd), PPARD (gene 5467) (Q03181 whole entry, looked up, the tested form may be a part): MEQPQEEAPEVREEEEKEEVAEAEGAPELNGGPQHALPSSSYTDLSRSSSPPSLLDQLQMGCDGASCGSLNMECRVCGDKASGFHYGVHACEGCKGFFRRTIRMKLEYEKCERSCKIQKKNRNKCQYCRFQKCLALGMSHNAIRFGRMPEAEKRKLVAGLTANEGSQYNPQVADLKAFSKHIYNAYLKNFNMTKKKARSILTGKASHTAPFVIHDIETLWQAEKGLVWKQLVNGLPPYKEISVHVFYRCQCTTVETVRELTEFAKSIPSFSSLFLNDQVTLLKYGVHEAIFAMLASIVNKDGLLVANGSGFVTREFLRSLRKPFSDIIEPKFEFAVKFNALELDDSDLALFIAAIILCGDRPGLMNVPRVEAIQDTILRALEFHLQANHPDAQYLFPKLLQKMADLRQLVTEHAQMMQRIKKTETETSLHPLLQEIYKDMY
Sequence of Retinoic acid receptor alpha (Homo sapiens) (P10276 whole entry, looked up, the tested form may be a part): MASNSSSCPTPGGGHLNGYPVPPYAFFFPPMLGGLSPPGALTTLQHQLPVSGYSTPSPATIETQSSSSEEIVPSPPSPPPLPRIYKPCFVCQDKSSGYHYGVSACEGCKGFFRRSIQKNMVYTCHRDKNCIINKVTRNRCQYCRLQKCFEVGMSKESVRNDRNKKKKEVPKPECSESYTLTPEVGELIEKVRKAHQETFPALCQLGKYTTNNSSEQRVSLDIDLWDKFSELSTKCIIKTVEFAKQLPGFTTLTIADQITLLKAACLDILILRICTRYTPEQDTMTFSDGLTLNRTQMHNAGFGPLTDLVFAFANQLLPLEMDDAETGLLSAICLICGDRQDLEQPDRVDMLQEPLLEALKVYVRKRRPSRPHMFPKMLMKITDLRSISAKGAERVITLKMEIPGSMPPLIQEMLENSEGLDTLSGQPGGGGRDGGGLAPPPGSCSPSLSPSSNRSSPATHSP
Sequence of human RAR-related Orphan Receptor beta (RORb), RORB (gene 6096) (Q92753 whole entry, looked up, the tested form may be a part): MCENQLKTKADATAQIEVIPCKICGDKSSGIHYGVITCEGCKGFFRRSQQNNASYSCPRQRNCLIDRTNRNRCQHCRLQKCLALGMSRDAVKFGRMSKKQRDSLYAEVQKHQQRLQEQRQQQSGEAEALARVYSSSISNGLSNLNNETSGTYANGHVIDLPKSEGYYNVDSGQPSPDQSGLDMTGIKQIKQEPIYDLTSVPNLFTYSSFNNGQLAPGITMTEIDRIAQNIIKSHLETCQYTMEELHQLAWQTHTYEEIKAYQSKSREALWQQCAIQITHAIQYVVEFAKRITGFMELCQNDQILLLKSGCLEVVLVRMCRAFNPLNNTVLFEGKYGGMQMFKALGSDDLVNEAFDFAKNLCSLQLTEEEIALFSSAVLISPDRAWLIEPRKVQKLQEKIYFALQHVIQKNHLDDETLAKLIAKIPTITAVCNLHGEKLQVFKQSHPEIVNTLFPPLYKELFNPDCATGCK
Sequence of Cellular tumor antigen p53 (Homo sapiens) (P04637 whole entry, looked up): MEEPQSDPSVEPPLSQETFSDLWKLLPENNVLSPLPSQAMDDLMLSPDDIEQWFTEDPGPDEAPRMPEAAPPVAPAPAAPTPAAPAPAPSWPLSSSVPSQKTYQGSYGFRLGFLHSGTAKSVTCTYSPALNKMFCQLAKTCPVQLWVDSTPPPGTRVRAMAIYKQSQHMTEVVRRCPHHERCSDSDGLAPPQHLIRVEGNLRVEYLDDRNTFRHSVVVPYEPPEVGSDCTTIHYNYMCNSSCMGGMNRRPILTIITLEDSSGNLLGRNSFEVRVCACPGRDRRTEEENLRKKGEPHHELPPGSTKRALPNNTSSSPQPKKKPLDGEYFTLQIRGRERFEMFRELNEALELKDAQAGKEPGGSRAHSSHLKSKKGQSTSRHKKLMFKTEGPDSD
Sequence of Myc proto-oncogene protein (Homo sapiens) (P01106 whole entry, looked up): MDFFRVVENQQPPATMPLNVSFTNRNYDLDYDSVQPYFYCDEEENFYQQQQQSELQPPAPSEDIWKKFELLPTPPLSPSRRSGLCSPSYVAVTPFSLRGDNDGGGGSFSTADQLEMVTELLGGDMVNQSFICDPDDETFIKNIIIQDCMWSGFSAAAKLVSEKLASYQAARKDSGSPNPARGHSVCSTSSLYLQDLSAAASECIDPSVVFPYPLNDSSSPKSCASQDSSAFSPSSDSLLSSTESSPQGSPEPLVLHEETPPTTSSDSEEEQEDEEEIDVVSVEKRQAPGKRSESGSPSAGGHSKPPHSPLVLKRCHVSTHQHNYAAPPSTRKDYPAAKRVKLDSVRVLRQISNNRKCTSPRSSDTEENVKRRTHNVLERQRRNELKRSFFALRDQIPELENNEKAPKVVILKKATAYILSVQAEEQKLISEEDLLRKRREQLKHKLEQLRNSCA
Sequence of human Peroxisome Proliferator-activated Receptor alpha (PPARa), PPARA (gene 5465) (Q07869 whole entry, looked up, the tested form may be a part): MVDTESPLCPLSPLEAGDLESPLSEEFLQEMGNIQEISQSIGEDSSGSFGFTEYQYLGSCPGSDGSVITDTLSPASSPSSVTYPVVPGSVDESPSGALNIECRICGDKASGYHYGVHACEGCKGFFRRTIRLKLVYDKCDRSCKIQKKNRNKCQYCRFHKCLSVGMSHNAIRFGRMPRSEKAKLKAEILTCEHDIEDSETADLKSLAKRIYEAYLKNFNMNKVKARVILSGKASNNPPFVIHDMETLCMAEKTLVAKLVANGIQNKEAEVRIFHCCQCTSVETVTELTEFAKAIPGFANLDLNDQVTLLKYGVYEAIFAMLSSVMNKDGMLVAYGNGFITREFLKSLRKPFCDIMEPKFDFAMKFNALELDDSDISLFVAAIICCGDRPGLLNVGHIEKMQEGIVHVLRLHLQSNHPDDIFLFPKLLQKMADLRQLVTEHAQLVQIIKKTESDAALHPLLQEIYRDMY
Sequence of human Retinoic Acid Receptor gamma (RARg), RARG (gene 5916) (P13631 whole entry, looked up, the tested form may be a part): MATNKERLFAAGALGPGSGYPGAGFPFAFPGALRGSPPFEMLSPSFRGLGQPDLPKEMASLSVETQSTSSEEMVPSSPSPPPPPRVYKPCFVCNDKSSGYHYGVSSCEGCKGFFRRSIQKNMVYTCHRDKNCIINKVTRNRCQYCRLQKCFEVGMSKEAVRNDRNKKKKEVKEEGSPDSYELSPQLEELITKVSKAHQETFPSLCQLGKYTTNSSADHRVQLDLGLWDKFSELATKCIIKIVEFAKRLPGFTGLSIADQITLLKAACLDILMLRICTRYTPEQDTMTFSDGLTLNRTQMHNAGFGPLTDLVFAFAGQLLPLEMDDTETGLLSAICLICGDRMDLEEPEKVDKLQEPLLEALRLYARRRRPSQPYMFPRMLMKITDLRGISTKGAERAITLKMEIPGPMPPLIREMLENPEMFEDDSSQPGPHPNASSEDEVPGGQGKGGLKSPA
Sequence of human Retinoic Acid Receptor beta (RARb), RARB (gene 5915) (P10826 whole entry, looked up): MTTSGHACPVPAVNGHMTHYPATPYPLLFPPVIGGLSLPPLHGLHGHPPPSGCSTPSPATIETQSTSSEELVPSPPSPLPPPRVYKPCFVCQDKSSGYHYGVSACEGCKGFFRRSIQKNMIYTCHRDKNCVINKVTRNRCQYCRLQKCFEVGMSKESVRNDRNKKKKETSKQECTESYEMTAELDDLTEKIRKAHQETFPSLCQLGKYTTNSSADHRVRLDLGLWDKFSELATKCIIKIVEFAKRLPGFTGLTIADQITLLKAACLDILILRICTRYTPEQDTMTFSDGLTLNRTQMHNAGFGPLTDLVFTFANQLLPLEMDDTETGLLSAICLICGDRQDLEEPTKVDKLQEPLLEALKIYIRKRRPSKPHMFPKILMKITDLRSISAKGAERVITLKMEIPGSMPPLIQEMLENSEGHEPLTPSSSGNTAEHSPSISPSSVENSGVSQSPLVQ
Sequence of Peroxisome proliferator-activated receptor gamma (Homo sapiens) (P37231 whole entry, looked up, the tested form may be a part): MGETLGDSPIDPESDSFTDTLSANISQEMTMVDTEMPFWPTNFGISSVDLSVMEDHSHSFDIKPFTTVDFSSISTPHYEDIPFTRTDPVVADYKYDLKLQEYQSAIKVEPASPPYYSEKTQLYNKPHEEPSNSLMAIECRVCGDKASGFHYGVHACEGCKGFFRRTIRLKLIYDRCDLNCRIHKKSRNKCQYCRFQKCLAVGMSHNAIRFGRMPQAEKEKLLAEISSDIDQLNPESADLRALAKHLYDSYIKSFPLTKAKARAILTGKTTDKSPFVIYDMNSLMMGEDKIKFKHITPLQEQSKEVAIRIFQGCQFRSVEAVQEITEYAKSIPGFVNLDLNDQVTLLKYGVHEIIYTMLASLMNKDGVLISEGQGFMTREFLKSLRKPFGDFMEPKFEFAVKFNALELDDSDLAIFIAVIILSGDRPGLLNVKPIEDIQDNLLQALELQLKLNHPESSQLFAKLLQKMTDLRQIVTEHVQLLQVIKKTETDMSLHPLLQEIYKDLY
Sequence of Nuclear receptor subfamily 1 group I member 2 (Homo sapiens) (O75469 whole entry, looked up, the tested form may be a part): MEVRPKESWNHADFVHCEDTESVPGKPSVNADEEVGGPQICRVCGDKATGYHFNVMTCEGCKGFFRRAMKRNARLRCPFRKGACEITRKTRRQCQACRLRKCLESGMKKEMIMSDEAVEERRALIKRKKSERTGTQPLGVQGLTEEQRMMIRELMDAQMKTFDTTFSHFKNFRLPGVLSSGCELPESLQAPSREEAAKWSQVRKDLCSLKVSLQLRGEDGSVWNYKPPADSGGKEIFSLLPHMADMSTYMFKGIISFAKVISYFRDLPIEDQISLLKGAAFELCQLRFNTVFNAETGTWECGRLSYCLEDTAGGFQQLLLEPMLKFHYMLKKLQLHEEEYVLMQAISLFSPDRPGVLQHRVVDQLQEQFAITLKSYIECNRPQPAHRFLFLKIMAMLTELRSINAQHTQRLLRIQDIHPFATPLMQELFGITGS

C=C(C)[C@@H]1CCC2=CC(=O)C[C@@H](C)[C@]2(C)C1
outcome [1]: inactive
outcome [2]: inactive
outcome [3]: inactive
AC50 [4]: 80.7 µM (active)
outcome [5]: inactive
outcome [6]: inactive
outcome [7]: inactive
outcome [8]: inactive

O=C(O)CCCCC1CCSS1 (stereo not given)
outcome [1]: inactive
outcome [2]: inactive
outcome [3]: inactive
AC50 [4]: 40 µM (active)
outcome [5]: inactive
outcome [6]: inactive
outcome [9]: inactive
outcome [10]: inactive
outcome [8]: inactive
outcome [11]: inactive

CCCCCCOC(=O)CCCCC
outcome [1]: inactive
outcome [2]: inactive
outcome [3]: inactive
outcome [4]: inactive
outcome [5]: inactive
outcome [6]: inactive
outcome [12]: inactive
outcome [13]: inactive
outcome [10]: inactive
outcome [8]: inactive
outcome [14]: inactive
outcome [11]: inactive

CCCC(C)C=O (stereo not given)
outcome [1]: inactive
outcome [2]: inactive
outcome [3]: inactive
outcome [4]: inactive
outcome [5]: inactive
outcome [6]: inactive
outcome [9]: inactive
outcome [8]: inactive
outcome [11]: inactive

CC1(CO)CN(c2ccccc2)NC1=O (stereo not given)
outcome [1]: inactive
outcome [2]: inactive
outcome [3]: inactive
outcome [4]: inactive
outcome [5]: inactive
outcome [6]: inactive
outcome [7]: inactive
outcome [12]: inactive
outcome [10]: inactive

CCc1ccc(C=O)cc1
outcome [1]: inactive
outcome [2]: inactive
outcome [3]: inactive
outcome [4]: inactive
outcome [5]: inactive
outcome [6]: inactive
outcome [9]: inactive
outcome [10]: inactive
outcome [8]: inactive
outcome [11]: inactive

CC1CC(OC(=O)c2ccccc2O)CC(C)(C)C1 (stereo not given)
outcome [1]: inactive
outcome [2]: inactive
outcome [3]: inactive
outcome [4]: inactive
outcome [5]: inactive
outcome [6]: inactive
outcome [7]: inactive
outcome [12]: inactive
outcome [13]: inactive
outcome [10]: inactive
outcome [8]: inactive
outcome [14]: inactive

Cc1c(Cl)c(=O)oc2cc(O)ccc12
outcome [1]: inactive
outcome [2]: inactive
outcome [3]: inactive
AC50 [4]: 78.5 µM (active)
outcome [5]: inactive
outcome [6]: inactive
outcome [7]: inactive
AC50 [10]: 100 µM (active)
outcome [8]: inactive

Clc1nc(C(Cl)(Cl)Cl)c(Cl)c(Cl)c1Cl
AC50 [1]: 52.4 µM (active)
outcome [2]: inactive
outcome [3]: inactive
AC50 [4]: 27.6 µM (active)
outcome [5]: inactive
outcome [6]: inactive
outcome [7]: inactive
AC50 [10]: 1.45 µM (active)
outcome [11]: inactive

CN(C)C(=N)N=C(N)N
outcome [1]: inactive
outcome [2]: inactive
outcome [3]: inactive
outcome [4]: inactive
outcome [5]: inactive
outcome [6]: inactive
outcome [7]: inactive
outcome [8]: inactive
outcome [14]: inactive

O=[N+]([O-])c1ccc(Nc2ccc(Nc3ccccc3)c(S(=O)(=O)O)c2)c([N+](=O)[O-])c1
outcome [1]: inactive
outcome [2]: inactive
outcome [3]: inactive
AC50 [4]: 171 µM (active)
outcome [5]: inactive
AC50 [6]: 178 µM (active)
outcome [7]: inactive
AC50 [10]: 17.9 µM (active)
AC50 [8]: 22.9 µM (active)
outcome [11]: inactive

CC(C)OP(=O)(CP(=O)(OC(C)C)OC(C)C)OC(C)C
outcome [1]: inactive
outcome [2]: inactive
outcome [3]: inactive
outcome [4]: inactive
outcome [5]: inactive
outcome [6]: inactive
outcome [7]: inactive
AC50 [8]: 3.27 µM (active)

COC(C)CCO (stereo not given)
outcome [1]: inactive
outcome [2]: inactive
outcome [3]: inactive
AC50 [4]: 63.3 µM (active)
AC50 [5]: 151 µM (active)
AC50 [6]: 162 µM (active)
outcome [12]: inactive
outcome [13]: inactive
outcome [10]: inactive
outcome [8]: inactive
outcome [14]: inactive

Cc1cccc(C)c1C
outcome [1]: inactive
outcome [2]: inactive
outcome [3]: inactive
outcome [4]: inactive
outcome [5]: inactive
outcome [6]: inactive
outcome [9]: inactive
outcome [10]: inactive
outcome [11]: inactive
